The whole screen tested about 290,000 compounds, of which about 570 (0.2%) were called active. About 1% were inconclusive and are not listed. No stated cut-off is given here; in the data, active means inhibition mostly above about 51% (no sharp cut-off); inconclusive means no clear call, values can overlap the other calls; inactive means mostly below about 53%. Only a selection was taken, and actives are over-represented in it overall.
Molecular target: Voltage-dependent N-type calcium channel subunit alpha-1B (Homo sapiens) (UniProt Q00975)
Assay: disruptors of CaV2.2 binding to Mint1 – biochemical, HTRF (AID 2073)
Details: HTRF protein-protein interaction, Mint1-CaV2.2; at 20 µM; hits give high values

Sequence of Voltage-dependent N-type calcium channel subunit alpha-1B (Homo sapiens) (Q00975 whole entry, looked up): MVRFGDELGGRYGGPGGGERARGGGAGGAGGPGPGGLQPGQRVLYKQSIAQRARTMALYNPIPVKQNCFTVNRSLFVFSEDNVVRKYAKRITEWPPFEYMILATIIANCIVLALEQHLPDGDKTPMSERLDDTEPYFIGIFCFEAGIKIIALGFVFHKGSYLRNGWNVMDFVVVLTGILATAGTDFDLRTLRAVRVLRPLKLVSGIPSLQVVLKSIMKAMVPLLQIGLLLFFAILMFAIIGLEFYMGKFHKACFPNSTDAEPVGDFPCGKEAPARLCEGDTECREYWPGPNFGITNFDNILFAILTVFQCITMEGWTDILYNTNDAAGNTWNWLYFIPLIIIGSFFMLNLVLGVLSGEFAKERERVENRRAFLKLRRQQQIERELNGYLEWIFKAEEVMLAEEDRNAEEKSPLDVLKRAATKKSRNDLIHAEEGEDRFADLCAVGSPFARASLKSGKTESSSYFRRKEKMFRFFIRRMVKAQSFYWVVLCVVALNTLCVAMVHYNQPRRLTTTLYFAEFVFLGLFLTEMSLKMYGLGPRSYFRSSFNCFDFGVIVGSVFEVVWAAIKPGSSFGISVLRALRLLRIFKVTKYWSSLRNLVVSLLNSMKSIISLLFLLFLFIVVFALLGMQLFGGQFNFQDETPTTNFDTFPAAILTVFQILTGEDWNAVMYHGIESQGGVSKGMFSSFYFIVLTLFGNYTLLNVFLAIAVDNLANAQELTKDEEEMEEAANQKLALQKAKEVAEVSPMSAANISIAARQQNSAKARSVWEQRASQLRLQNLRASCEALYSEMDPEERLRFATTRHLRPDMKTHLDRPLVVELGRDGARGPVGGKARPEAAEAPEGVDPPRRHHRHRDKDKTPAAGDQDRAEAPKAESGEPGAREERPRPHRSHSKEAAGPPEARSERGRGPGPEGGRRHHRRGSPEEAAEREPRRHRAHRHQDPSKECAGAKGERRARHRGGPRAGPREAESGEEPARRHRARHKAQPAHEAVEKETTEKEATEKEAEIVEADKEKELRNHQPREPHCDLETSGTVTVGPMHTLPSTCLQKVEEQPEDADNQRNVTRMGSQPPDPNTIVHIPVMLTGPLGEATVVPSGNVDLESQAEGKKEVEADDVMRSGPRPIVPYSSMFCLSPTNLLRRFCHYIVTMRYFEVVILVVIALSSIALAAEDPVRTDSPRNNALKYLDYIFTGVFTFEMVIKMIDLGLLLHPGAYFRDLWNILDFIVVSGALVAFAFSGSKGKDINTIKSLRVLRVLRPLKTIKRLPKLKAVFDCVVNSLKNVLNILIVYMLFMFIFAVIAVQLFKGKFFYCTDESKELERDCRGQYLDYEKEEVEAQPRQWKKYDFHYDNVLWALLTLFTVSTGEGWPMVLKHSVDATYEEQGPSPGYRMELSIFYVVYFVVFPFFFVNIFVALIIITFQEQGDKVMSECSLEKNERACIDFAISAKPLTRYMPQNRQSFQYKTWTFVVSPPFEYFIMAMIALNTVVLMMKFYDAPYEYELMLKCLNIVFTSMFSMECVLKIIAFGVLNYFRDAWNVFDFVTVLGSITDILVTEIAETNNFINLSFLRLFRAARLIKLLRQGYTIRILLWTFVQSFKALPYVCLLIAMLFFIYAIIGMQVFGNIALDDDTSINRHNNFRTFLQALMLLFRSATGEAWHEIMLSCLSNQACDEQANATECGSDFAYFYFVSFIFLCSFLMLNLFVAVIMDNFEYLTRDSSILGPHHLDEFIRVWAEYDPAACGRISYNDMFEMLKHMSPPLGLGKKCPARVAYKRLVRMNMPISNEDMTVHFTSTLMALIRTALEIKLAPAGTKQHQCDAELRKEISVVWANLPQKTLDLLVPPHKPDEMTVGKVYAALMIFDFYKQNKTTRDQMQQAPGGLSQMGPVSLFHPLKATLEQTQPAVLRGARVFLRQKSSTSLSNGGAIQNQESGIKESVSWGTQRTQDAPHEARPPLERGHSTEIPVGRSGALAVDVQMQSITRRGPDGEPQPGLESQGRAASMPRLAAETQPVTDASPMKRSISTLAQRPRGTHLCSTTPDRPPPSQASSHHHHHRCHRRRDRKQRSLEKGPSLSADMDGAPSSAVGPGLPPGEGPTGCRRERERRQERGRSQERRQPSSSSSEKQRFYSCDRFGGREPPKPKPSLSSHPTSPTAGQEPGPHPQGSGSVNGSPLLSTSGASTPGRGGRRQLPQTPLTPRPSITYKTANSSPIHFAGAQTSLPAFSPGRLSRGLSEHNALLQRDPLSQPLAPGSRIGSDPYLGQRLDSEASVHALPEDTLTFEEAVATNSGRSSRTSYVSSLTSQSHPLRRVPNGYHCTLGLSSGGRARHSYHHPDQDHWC

Row | SMILES | inhibition
1 | COc1ccc(NC2CCCN(C(=O)c3csc(C(C)C)n3)C2)cc1OC (stereo unspecified) | -10% (inactive)
2 | Brc1ccc(C2=Nc3cccc4cccc(c34)N2)o1 | -20.5% (inactive)
3 | CC(C)CNc1nc(Oc2ccc(=O)[nH]n2)nc(N2CCOCC2)n1 | -12.9% (inactive)
4 | Cc1ccc(NC(=O)Cn2c(C)cc(C)c(C#N)c2=O)c(Cl)c1 | 2.7% (inactive)
5 | O=C(N/N=C/c1sc(N2CCOCC2)nc1-c1ccccc1)c1cccc(S(=O)(=O)N2CCOCC2)c1 | 21.2% (inactive)
6 | CN(C)S(=O)(=O)c1cccc(NC(=O)c2ccncc2)c1 | 8.6% (inactive)
7 | c1ccc2c(c1)nc(NCCN1CCOCC1)c1nncn12 | 6.6% (inactive)
8 | COCCn1c(SCC(=O)Nc2ccc(NC(C)=O)cc2)nc2ccccc2c1=O | -7.5% (inactive)
9 | Cn1c(N)c(C(=O)COC(=O)c2cc(-c3ccccc3)nc3ccccc23)c(=O)n(Cc2ccccc2)c1=O | 21.7% (inactive)
10 | O=C1NN(c2cccc(Br)c2)C(=O)/C1=C/c1ccc(-c2cc([N+](=O)[O-])ccc2O)o1 | 61.4% (active)
11 | COc1ccc(Br)cc1/C=c1\sc2nc(-c3ccco3)nn2c1=O | 66.4% (active)
12 | Cc1nc(C(C)N(C)Cc2nc(Cc3ccccc3F)no2)c(C)s1 (stereo unspecified) | -15.7% (inactive)
13 | CC1=NN(c2ccc(C)cc2)C(=O)/C1=C/c1ccc(-c2cc([N+](=O)[O-])ccc2O)o1 | 44.4% (inactive)
14 | Fc1ccc(C2=Nc3cccc4cccc(c34)N2)cc1 | -8.3% (inactive)
15 | CC(C)C(=O)N1CCN(c2ccc(NC(=O)c3cccs3)cc2Cl)CC1 | 0.8% (inactive)
16 | Nc1ccc2nc(-c3cc(Cl)c(N)c(Cl)c3)[nH]c2c1 | 39.9% (inactive)
17 | CC(C)(C)NC(=O)CSC(=Nc1cccc(F)c1)NC#N | -25.9% (inactive)
18 | COc1ccc(C2N(C(=O)c3ccccc3)CCN2C(=O)c2ccc(C)cc2)cc1 (stereo unspecified) | -6.5% (inactive)
19 | Cc1cc(=O)cc(C)n1-c1ccc(Cl)cc1 | 7.3% (inactive)
20 | O=C(/C=C/c1ccc2c(c1)OCO2)Nc1nc(-c2ccc(F)cc2F)cs1 | 9.1% (inactive)
21 | O=C(O)c1cccc(NC(=O)c2ccc3c(c2)C(=O)N(c2cccc([N+](=O)[O-])c2)C3=O)c1 | 26.4% (inactive)
22 | CC(=O)c1ccc(N2CCN(C(=O)c3ccc(Cl)c(NC4=NC5CS(=O)(=O)CC5S4)c3)CC2)cc1 (stereo unspecified) | 3.4% (inactive)
23 | CCOc1ccc(/C=C/C2=Cc3c(sc(NC(=O)CSc4n[nH]c(N)n4)c3C#N)C(C)(C)C2)cc1 | 12.8% (inactive)
24 | Cc1cc([N+](=O)[O-])c2c(c1C)C1C=CCC1C(c1ccccn1)N2 (stereo unspecified) | 42.9% (inactive)
25 | c1coc(CN=C2NC(=NCc3ccco3)c3ccccc32)c1 | 18.7% (inactive)
26 | O=C(COC(=O)/C=C/c1ccco1)NCc1ccco1 | 53.7% (active)
